Screening data (PubChem)
TRHR enhancer – qHTS for Small Molecule Agonists and Allosteric Enhancers of Human TRH Receptor: Primary Screen for Enhancers. Thyrotropin-releasing hormone receptor (Homo sapiens), P34981. actives 0.66% (n = 360,000). AID 493056, 2011. enhancement, % at 2 µM. TRHR cells, fluo-8 calcium fluorescence, EC20 TRH enhancement; in the data active = enhancement above about 30%
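TRHR-expressing cells loaded with fluo-8 calcium dye were read kinetically (ex 480/em 530) during compound addition, then stimulated with an EC20 of TRH (10 nM final). Enhancement of the Gq-mediated intracellular calcium response was scored.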
TRHR agonist – qHTS for Small Molecule Agonists and Allosteric Enhancers of Human TRH Receptor: Primary Screen for Agonists | Thyrotropin-releasing hormone receptor (Homo sapiens), P34981 | TRHR cells, calcium flux fluo-8, FDSS agonist mode | activation, % at 2 µM | actives 0.18% (n = 360,000) | AID 493084, 2011
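In this calcium-flux screen, cells bearing human TRHR are dye-loaded with fluo-8, baselined for 10 cycles, then exposed to library compounds; positive kinetic calcium responses during the agonist phase mark hits, with TRH as control.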
D1 antagonist – Antagonist of Human D 1 Dopamine Receptor: qHTS. D(1A) dopamine receptor (Homo sapiens), P21728. HEK293 TREx D1 cells, calcium flux, dopamine EC80; active compounds read low. activity change, negative = inhibition, % at 10 µM. actives 3.2% (n = 360,000); in the data active = activity change below about -30%
Target sequence (P21728 whole entry, looked up): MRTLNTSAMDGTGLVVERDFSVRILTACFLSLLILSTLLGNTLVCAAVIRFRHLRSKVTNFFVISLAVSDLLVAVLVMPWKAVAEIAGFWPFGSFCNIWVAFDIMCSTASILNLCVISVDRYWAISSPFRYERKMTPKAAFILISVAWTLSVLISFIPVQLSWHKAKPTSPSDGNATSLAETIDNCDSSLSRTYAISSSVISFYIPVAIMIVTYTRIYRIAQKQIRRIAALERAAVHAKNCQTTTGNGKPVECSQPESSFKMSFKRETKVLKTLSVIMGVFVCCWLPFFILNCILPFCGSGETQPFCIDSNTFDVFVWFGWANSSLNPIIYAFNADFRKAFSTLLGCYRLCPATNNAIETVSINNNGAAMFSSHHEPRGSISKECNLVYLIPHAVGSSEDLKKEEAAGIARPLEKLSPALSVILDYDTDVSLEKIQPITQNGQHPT
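Tetracycline-induced HEK293 Trex D1 cells, force-coupled to calcium, dye-loaded; compounds added and read 180 s, then EC80 dopamine added and calcium flux tracked kinetically another 180 s.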
D1 agonist – Allosteric Agonists of the Human D1 Dopamine Receptor: qHTS; HEK293 T-REx D1 cells, calcium flux, agonist mode; activation, % at 2 µM; D(1A) dopamine receptor (Homo sapiens), P21728; AID 504660, 2011; actives 1% (n = 360,000)
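Agonism was scored from calcium flux recorded over 180 s (1 read/s) after pintool compound addition, following a 10-cycle baseline. Cells were inducible force-coupled HEK293 TREx D1, plated overnight at 30 C and loaded with no-wash calcium dye.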
USP1 inh – Inhibitors of USP1/UAF1: Primary Screen | recombinant USP1/UAF1, Ub-Rhodamine cleavage fluorescence | actives 0.23% (n = 390,000) | Potency, µM (highest dose often 57.1 µM), most hits filed as inhibitors | AID 743255, 2014; active = well fitted inhibition curve with a large enough effect; inconclusive = small, poorly fitted or top-dose-only effect; inactive = no such curve, though single readings can be large or run the other way; note: nearly all actives have a fitted effect of over 60% in size
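High-throughput fluorogenic screen: 1nM USP1/UAF1 complex, Ub-Rho substrate 150nM final, 50mM HEPES pH 7.8 with 0.5mM EDTA, 0.1 mg/ml BSA, 1mM TCEP and 0.01% Tween-20.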
D1 potentiator – Potentiators of Human D1 Dopamine Receptor: qHTS | actives 0.036% (n = 360,000) | HEK293 TREx D1 cells, calcium flux, dopamine EC20 potentiation | D(1A) dopamine receptor (Homo sapiens), P21728 | potentiation, % at 10 µM; in the data active = potentiation above about 30%
Of the large screens only hits and unclear results are named; the others gave an inactive call. Only some compounds are listed: those with a hit (about 4.4% of all), similar ones and a draw of the others. Cut-off read from the data, not from the text of the source, unless noted: active = activation above about 30%; inactive = the rest.

O=C(CCC(=O)N1CCSc2ccccc21)Nc1cccc(F)c1	D1 antagonist -31
CCCCOc1ccc(C(=O)NCCc2cccs2)cc1	D1 antagonist -31.6 (no result: USP1 inh)
COc1ccc(C2=C(C)C(=O)N(Cc3ccc(C(=O)NC(C)c4ccccc4)cc3)S2(=O)=O)cc1 (configuration not stated)	none
COc1ccc2cc(S(=O)(=O)c3ccccc3F)c(=O)oc2c1	none
Cc1cccc(C2CC(=O)Nc3cc4c(cc32)OCO4)c1 (configuration not stated)	none
COc1ccc(NC2CCCN(C(=O)CCN3Cc4ccccc4C3=O)C2)cc1 (configuration not stated)	D1 antagonist -93.6
COc1cccc(NC(=O)Nc2ccc(CC(=O)O)cc2)c1	none
Cc1ccc(NC(=O)c2cnn(-c3ccccc3)c2C)c(C)c1	D1 antagonist -58
CCOC(=O)Cn1c(=N)n(Cc2ccc(C(C)(C)C)cc2)c2ccccc21	D1 agonist 48
CC(C)CCn1c(=O)c2sccc2n2c(CCCC(=O)NCCc3ccccc3)nnc12	none
Cc1nc(-c2ccc(S(=O)(=O)NCc3ccc(F)cc3)cc2)co1	D1 antagonist -55.8
CCn1nnc2cc(C(=O)Nc3cc(C)ccc3C)ccc21	none
Cc1ccc(NC(=O)Cc2nn(C)c(=O)c3ccccc23)cc1F	D1 antagonist -66
CCCCNC1=CC(=O)C(=O)c2ccccc21	USP1 inh 25.1µM
CCOc1ccc(-c2noc(CCCC(=O)NC3CCCC3)n2)cc1OC	D1 antagonist -85 (no result: D1 potentiator)
O=S(=O)(c1ccccc1)c1nc(-c2cccc(Cl)c2)oc1NCc1ccccc1	none
COc1ccc(C(=O)Nc2cccc(/C(C)=N/NC(=O)c3ccc([N+](=O)[O-])cc3)c2)cc1OC	D1 antagonist -34
O=C(NCCN1CCOCC1)c1cc(-c2cccc(Cl)c2)on1	none
Cc1ccc([N+](=O)[O-])c(OCCN2CCCCCC2)c1	none
CCOc1ccc(C2C=C(c3ccccc3)Nc3nnnn32)cc1 (configuration not stated)	none
C#CCOCCOCCOCCNc1nc(N2CCN(C(=O)CCCCCCCCCCNC(=O)[C@H](CCCCN)n3cc(CCCC(=O)O)nn3)CC2)nc(N2CCN(C(=O)CCCCCCCCCCNC(=O)[C@@H]([C@H](C)O)n3cc(C)nn3)CC2)n1	D1 agonist 44.0, USP1 inh inconclusive
CCC(=O)N1CCc2cc(S(=O)(=O)NCCC(=O)Nc3cc(C)ccc3OC)ccc21	none
CN(C)S(=O)(=O)c1cccc(NC(=O)COC(=O)CCOc2ccccc2)c1	TRHR enhancer 33
Cc1ccc(C(=O)NC(C)CCc2ccccc2)cc1[N+](=O)[O-] (configuration not stated)	D1 antagonist -62
CCCC(O)c1nc2ccccc2n1Cc1ccccc1OC (configuration not stated)	none
CCOC(=O)C1(Cc2ccc(Cl)cc2)CCN(C(=O)C2CCCO2)CC1 (configuration not stated)	USP1 inh inconclusive
Cn1c(-c2ccc(Cl)cc2)cnc1NCc1cc2c(cc1[N+](=O)[O-])OCO2	none
CCN(c1ccccc1)c1ncnc2c1cnn2-c1ccc(C)cc1C	none
Cn1c(=O)c(C(N)=S)cn(-c2ccccc2)c1=O	none
COC(=O)c1ccc(CN(Cc2ccc(C(=O)OC)o2)C(C)(C)C)o1	TRHR enhancer 37
COc1ccc(C)cc1NC(=O)CSc1ccc(-c2sc(C)nc2C)nn1	D1 antagonist -50
Cc1ccc(NC(=O)CSc2c3c(nc4ccccc24)CCCC3)cc1F	none
CC1(C)OC(=O)C(=CNNc2c(Cl)cc(Cl)cc2Cl)C(=O)O1	TRHR enhancer 31
O=C1NC(=O)[C@@H]2C3c4ccccc4C=CN3[C@H](C(=O)c3cccs3)[C@H]12 (some centres not stated)	D1 antagonist -70 (no result: USP1 inh)
Cc1cccc(NC(=O)c2cccc(N3C(=O)C4CCC(C)CC4C3=O)c2)c1C (configuration not stated)	D1 antagonist -49
Cc1ccc(CN2CCCn3nc(C(=O)NCCc4ccccc4Cl)cc3C2=O)cc1	none
CCOc1ccc(NS(=O)(=O)c2ccc3[nH]cc(C(=O)NCc4ccco4)c(=O)c3c2)cc1	D1 antagonist -47.8
CSc1cccc(NC(=O)C2CCN(S(=O)(=O)c3ccc4[nH]c5c(c4c3)CCCCC5)CC2)c1	none
CS(=O)(=O)N(CC(=O)N/N=C/c1cc([N+](=O)[O-])ccc1Cl)c1ccccc1	none
Cc1ccccc1CS(=O)(=O)CCC(=O)NCCN1CCN(c2cccc(Cl)c2)CC1	D1 antagonist -31.8
O=[N+]([O-])c1cc(S(=O)(=O)N2CCCC2)ccc1OCCOc1ccccc1	D1 agonist 35 (no result: D1 potentiator)
CCCOC(=O)CSc1nc(N)c(C#N)c(-c2ccco2)c1C#N	none (no result: TRHR enhancer, TRHR agonist, D1 antagonist, D1 agonist, D1 potentiator)
FC(F)Oc1ccc(NC(=S)NC2CCSc3ccccc32)cc1 (configuration not stated)	none
Cc1cc(NC(=O)CCCn2c(C)c3cnn(-c4ccccc4)c(=O)c3c2C)ccc1Br	none
COc1ccccc1C(=O)NCCC(=O)NCCC12CC3CC(CC(C3)C1)C2	D1 antagonist -31
Clc1cc2c(c(CSc3nc4ccccc4n4cccc34)c1)OCOC2	D1 antagonist -47.4
Cc1cccc(N2CCN(C(=O)c3cn(C)c4ccc(S(=O)(=O)N(C)C)cc4c3=O)CC2C)c1 (configuration not stated)	none
COc1ccc(CN2CCC(CNS(=O)(=O)c3cccc(C(F)(F)F)c3)CC2)cc1	D1 agonist 35
CCc1nn(CC(=O)NCC(C)c2ccccc2)c(=O)c2cc3c(OC)cccc3n12 (configuration not stated)	none
CCSc1ncc(Cl)c(C(=O)N(Cc2ccc(C(C)(C)C)cc2)C2CCS(=O)(=O)C2)n1 (configuration not stated)	USP1 inh inconclusive
CCCc1ccc(C(=O)NNC(=O)c2ccc(Br)cc2)cc1	none
Cc1ccc([N+](=O)[O-])c(OCCN2CCc3ccccc3C2)c1	D1 antagonist -52
COc1ccc(/C(=C/Nc2cccc(Br)c2)C(C)=O)cc1OC	TRHR enhancer 40.7
